Bioassay records deposited in PubChem by Center for Chemical Genomics, University of Michigan.
Dicer inh – inhibitors of Dicer pre-microRNA processing, primary screen, biochemical, cat-ELCCA, chemiluminescence. AID 1347074, 2019. 47,000 tested, 6% active. cat-ELCCA pre-miR-21 Dicer processing; active compounds read high. z-score at 25 µM. Endoribonuclease Dicer (Homo sapiens), Q9UPY3; in the data active means z-score above about 3, passing the limit was not always enough;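 further: plate controls were vehicle for no effect and no enzyme for full effect; higher signal means more uncleaved substrate so more Dicer inhibition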
Numbers without * were called inactive. The entries come from a sample that favours hits as a whole.

`COc1ccc(S(=O)(=O)NCCSc2nnnn2-c2ccccc2)cc1OC` gave Dicer inh 1.75.
`Nc1nc(SCCCC(=O)NCCO)nc2sc3c(c12)CCCC3` gave Dicer inh 5.51*.
Screening CC1=C(C#N)C(c2cccc(Oc3ccccc3)c2)C2=C(CCCC2=O)N1 (stereo unspecified) returned Dicer inh 0.8.
CN(C)c1ccc(CNC2CCCCC2)cc1 was read as Dicer inh 2.34.
For O=C(Nc1ccc2[nH]ncc2c1)C1CCC1 the results were Dicer inh -0.03.
Cc1nn(-c2ccccc2)nc1CNS(=O)(=O)CS(C)(=O)=O was read as Dicer inh -0.54.
O=C1Sc2ccc(S(=O)(=O)Nc3cccc(Cl)c3)c3cccc1c23 was read as Dicer inh 2.36.
For Cc1ccc(-c2cnc(NCc3ccc(Br)cc3)n2C)cc1 the results were Dicer inh 3.32*.
Screening O=C(c1ccco1)c1cn(CCOc2ccc(Cl)cc2)c2ccccc12 returned Dicer inh -0.39.
For O=C1OC(Nc2ccccc2SCc2ccccc2Cl)c2ccccc21 (stereo unspecified) the results were Dicer inh 3.33*.
`Cc1cc([N+](=O)[O-])nn1CC(=O)Nc1cnc2ccccc2c1` gave Dicer inh 3.51*.
CS(=O)c1ccc(Oc2ccc(C(F)(F)F)cc2[N+](=O)[O-])cc1 (stereo unspecified) was read as Dicer inh 0.25.
For CCOC(=O)c1sc2ncn3c(-c4ccccc4)nnc3c2c1C the results were Dicer inh -1.72.
Screening Cc1ccc(Oc2ncccc2C(=O)n2ccc(-c3cccs3)n2)cc1 returned Dicer inh -0.51.
CC1(C)CC(=O)C2=C(C1)Nc1ccccc1NC2c1cccc(Cl)c1 (stereo unspecified) was read as Dicer inh -0.16.
`O=c1[nH][nH]c(=S)n1-c1ccc(Cl)c(Cl)c1` gave Dicer inh 0.41.
CCc1ccc(CN2CCN(C3CCCCC3)CC2)cc1 was read as Dicer inh 2.54.
`N/C(=N\NC(=O)Nc1ccc(Cl)cc1)c1ccccn1` gave Dicer inh 6.58.
CCOC(=O)c1cnc(-c2ccc(Cl)cc2)nc1-c1ccccc1 was read as Dicer inh -0.04.
CN(C)/C=C/C=C1\c2ccccc2-c2ccc([N+](=O)[O-])cc21 was read as Dicer inh -1.
`C=CCOC(=O)Oc1ccc2c(=O)c(Oc3cc(C)ccc3C)coc2c1` gave Dicer inh 1.33.
O=C1C=C(NC2Cc3ccccc3C2)CC(c2ccccc2)C1 (stereo unspecified) was read as Dicer inh -0.9.
Screening O=C1C(=O)N(CCCn2ccnc2)C(c2ccncc2)/C1=C(\O)c1ccccc1 (stereo unspecified) returned Dicer inh 2.44.
`C/C(Nc1ccccc1C)=C1/CCOC1=O` gave Dicer inh 3.97*.
`CC1(C)CC(=O)C(C=Nc2ccc(F)cc2F)=C(O)C1` gave Dicer inh 7.52.
For Cc1ncc(CCCCN(C)C)c2c1[nH]c1ccccc12 the results were Dicer inh 7.67*.
`O=S(=O)(c1ccccc1)c1csc(S(=O)(=O)N2CCCN(c3ccc(C(F)(F)F)cn3)CC2)c1` gave Dicer inh 2.75.
`CCCCC(C(=O)OC)N1C(=O)C2C3c4ccccc4C(c4ccccc43)C2C1=O` (stereo unspecified) gave Dicer inh -0.46.
Screening CCCS(=O)(=O)N1CCN(C(=O)c2ccco2)CC1 returned Dicer inh 2.71.
For COC(=O)c1sc(N2CCCC2)c(S(=O)(=O)C(C)C)c1N the results were Dicer inh -0.38.
Screening CN1C(=O)C2ON(c3ccc(Cl)cc3)C(c3cccs3)C2C1=O (stereo unspecified) returned Dicer inh 2.62.
Cc1cc(C)c(S(=O)(=O)N(C(=O)c2ccncc2)c2ccc3oc(=O)sc3c2)cc1C was read as Dicer inh 4.98*.
O=C1NC(c2ccc(Cl)cc2)Nc2sc3c(c21)CCCC3 (stereo unspecified) was read as Dicer inh 0.55.
Screening CN1CCOc2ccc(S(=O)(=O)N3CCCC3c3ccc(F)cc3)cc21 (stereo unspecified) returned Dicer inh -0.47.
CC(=O)N1N=C(c2ccco2)CC1c1cn(-c2ccccc2)nc1-c1cccs1 (stereo unspecified) was read as Dicer inh -1.13.
`CSc1nc2cc(C3CC3)nn2c(N)c1S(=O)(=O)c1ccc(Cl)cc1` gave Dicer inh 1.02.
Cn1nccc1NS(=O)(=O)c1ccccc1 was read as Dicer inh -0.55.
Screening COc1ccccc1CNc1nc2ccccc2n1C returned Dicer inh 3.77*.
Screening COc1cc(C2c3c(oc4cc(C)c(C)cc4c3=O)C(=O)N2CCCN(C)C)ccc1OCC(C)C (stereo unspecified) returned Dicer inh -0.39.
